# This is a sample that favours compounds with a hit; in the whole collection about 2.2% have one here.
# GLP1R inv ag – qHTS of GLP-1 Receptor Inverse Agonists (Inhibition Mode). HEK293 GLP-1R CRE-luciferase, luminescence, 24 h; GLP-1R form is constitutively active. Potency, µM (series often up to 38.3 µM), for the others: top-dose activity change, negative = inhibition, actives largely listed as inhibitors. hit rate 1.6% among 410,000. Glucagon-like peptide 1 receptor (Homo sapiens), P43220; further: potency means the concentration at half of the fitted maximal effect; on the % scale 0 is the no-effect control and ±100 the full control effect; nearly all actives have a fitted effect of over 55% in size
# Target sequence (P43220 whole entry, looked up): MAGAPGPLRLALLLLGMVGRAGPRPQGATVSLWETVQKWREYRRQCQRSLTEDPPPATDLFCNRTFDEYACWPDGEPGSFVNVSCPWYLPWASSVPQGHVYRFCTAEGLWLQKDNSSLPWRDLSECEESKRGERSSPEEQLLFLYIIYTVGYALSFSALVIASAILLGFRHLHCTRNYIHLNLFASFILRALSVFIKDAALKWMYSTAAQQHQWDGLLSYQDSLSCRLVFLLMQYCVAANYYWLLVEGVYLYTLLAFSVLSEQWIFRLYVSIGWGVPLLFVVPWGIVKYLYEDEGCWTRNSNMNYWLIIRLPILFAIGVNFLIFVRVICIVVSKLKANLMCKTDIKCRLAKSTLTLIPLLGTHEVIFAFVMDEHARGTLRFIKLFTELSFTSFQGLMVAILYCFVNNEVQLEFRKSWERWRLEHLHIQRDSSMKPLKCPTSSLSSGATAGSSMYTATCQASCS
#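 Readout was luciferase luminescence, measured 12 min after detection reagent at room temperature. Beforehand, GLP-1R reporter HEK293 cells had sat 12 h, then received compounds for 24 hr at 37 deg C.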
# uPA surface inh – qHTS for Inhibitors of Cell Surface uPA Generation | cell surface uPA generation assay, qHTS | Potency, µM (series often up to 38.3 µM), for the others: at the highest dose activity change, negative = inhibition, most hits filed as inhibitors | hit rate 0.31% among 330,000; active means well fitted inhibition curve with a large enough effect; inconclusive means small, poorly fitted or top-dose-only effect; inactive means no such curve, though single readings can be large or run the other way; tested in mouse RAW 264.7 cells; further: potency means the concentration at half of the fitted maximal effect; on the % scale 0 is the no-effect control and ±100 the full control effect; nearly all actives have a fitted effect of over 55% in size
# Mm-Cpn inhibitor – Inhibitors of TCP-1 ring complex (TRiC) of Methanococcus maripaludis (MmCpn): qHTS; purified Mm-Cpn ATPase, ADP Transcreener TR-FRET; hit rate 0.031% among 330,000; Potency, µM (doses to about 76.9 µM), for inactives: at the top dose activity, negative = inhibition, usual class: inhibitors; AID 504842, 2011; further: potency means the concentration at half of the fitted maximal effect; on the % scale 0 is the no-effect control and ±100 the full control effect; nearly all actives have a fitted effect of over 80% in size
#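 ATPase turnover read by TR-FRET ADP competition (Eu cryptate antibody/ADP-d2, 665/590 nm): 10uM ATP final, 25nM Mm-CPN final, 30 min 37degC after 10-min compound preincubation, pH 7.4 Tris/KCl/MgCl2/DTT buffer.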
# GLP1R cytotox – qHTS of GLP-1 Receptor Inverse Agonists: Cytotox Screen | HEK293 cAMP-luciferase reporter cells, luminescence, 24 h | Potency, µM (series often up to 38.3 µM), without a hit: at the top dose activity change, negative = inhibition, most hits filed as inhibitors | hit rate 0.13% among 410,000 | AID 624418, 2012;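 further: loss of luciferase light is scored as toxicity; potency means the concentration at half of the fitted maximal effect; on the % scale 0 is the no-effect control and ±100 the full control effect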
#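 Quantitative HTS format, 1536 wells, 200 cells/uL seeded. Compounds: 23 nL, 24 h, 37 °C. Detection: luciferase reagent, luminescence at 12 min RT; decreased signal taken as cytotoxic.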
# CCT chaperon mod – High-Throughput Screening for Modulators of Cytosolic Chaperonin Activity; purified chaperonin ATPase assay, HTRF ADP detection, 30 min; hit rate 0.3% among 360,000; activity change, % (no concentration beside the values), hits read low; in the data active means activity change below about -30%; further: on the % scale 0 is the no-effect control and ±100 the full control effect
#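 TRiC at 40 or 20 nM final (batch-dependent) in 30 mM Tris pH 7.4, 100 mM KCl, 5 mM MgCl2, 1 mM DTT, with compound at single 76 uM and 10 uM ATP, 30 min at 37 deg C. ADP detected by HTRF Transcreener, 665/615 ratio.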
# GLP1R ag – qHTS of GLP-1 Receptor Agonists; hit rate 0.007% among 380,000; Potency, µM (series often up to 45.6 µM), for the others: top-dose activation, actives largely listed as activators; Glucagon-like peptide 1 receptor (Homo sapiens), P43220; AID 624172, 2012; HEK293 GLP-1R CRE-luciferase, luminescence, 4-6 h; cells express a hypersensitive GLP-1R form; further: potency means the concentration at half of the fitted maximal effect; % of control where 0% means no effect
# Numbers without * were called inactive; u = inconclusive; x = not tested or not shown. Unless noted, the call rests on the fitted dose curve; in most records, active means well fitted curve in the direction sought with a large enough effect; inconclusive means small, poorly fitted or top-dose-only effect, or another doubt; inactive means no such curve, though single readings can be large; an effect the other way counts as inactive or inconclusive.
SMILES,GLP1R inv ag,uPA surface inh,Mm-Cpn inhibitor,GLP1R cytotox,CCT chaperon mod,GLP1R ag
CC1=CC(C)(C)NC(=S)N1c1ccc(C)cc1,u,-4%,-1%,u,-2,-4%
COc1ccc(-c2nc(SCC(=O)NC(C)CCc3ccccc3)n[nH]2)cc1 (centres undefined),-31%,x,x,-5%,x,x
O=C(NCCC1=CCCCC1)NC12CC3CC(CC(C3)C1)C2,5.6µM*,3%,-5%,16%,-1,-5%
CN(C)c1ccc(C2CNC(c3ccc(Cl)c([N+](=O)[O-])c3)c3[nH]c4ccccc4c32)cc1 (centres undefined),4.5µM*,u,-3%,15%,0,-2%
O=S(=O)(NCC(c1ccco1)N1CCN(c2ccc(F)cc2)CC1)c1ccc(F)cc1 (centres undefined),10µM*,7%,1%,9%,1,2%
COc1ccccc1NC(=S)NCCc1ccc(Cl)cc1,5µM*,-3%,0%,8%,2,4%
CN1C(=O)/C(=C/c2ccccc2F)Sc2ccc(C(=O)NCC3CCCO3)cc21 (centres undefined),u,-12%,0%,-7%,-2,5%
O=C(NCc1nc2ccccc2[nH]1)C1=C[C@H](c2ccc(Br)cc2)C[C@H](OCc2ccc(CO)cc2)O1,u,-10%,x,u,-49*,-2%
CCCCCOc1ccc(C2SC(=O)NC2=O)cc1OCC (centres undefined),x,x,x,x,x,-2%
CN(CC(=O)N1CCOCC1)Cc1c(Cl)cccc1NC(=O)c1ccccc1,x,x,x,x,x,-4%
Cc1ccc(S(=O)(=O)Nc2ccc3c(c2)C(=O)N([C@H](C)CO)C[C@H](C)[C@H](CN(C)C(=O)Nc2cccc4ccccc24)OCCCC[C@@H](C)O3)cc1,u,x,x,-11%,-31*,-3%
Fc1ccccc1-n1c(-c2ccc3ccccc3n2)n[nH]c1=S,29%,1%,0%,u,-1,-4%
O=C(C1COc2ccccc2O1)N1CCN(Cc2ccc(Br)cc2F)CC1 (centres undefined),11µM*,-4%,0%,7%,2,7%
COC(=O)N/N=C/c1cn(Cc2ccc(F)cc2)c2ccccc12,7.9µM*,3%,3%,-5%,-1,13%
CCOc1cc(OCC)c(C(=O)CCC(=O)O)cc1OCC,x,x,x,x,x,6%
O=C(Nc1ccc(F)c(F)c1)c1ccc(F)c(S(=O)(=O)N2CCC3(CC2)OCCO3)c1,3.5µM*,-7%,0%,-11%,-1,-1%
COc1cn(CC(=O)Nc2ccccc2)c(CN2CCCCC2)cc1=O,13%,x,x,-13%,x,x
O=C(Nc1cccc(Cl)c1)c1ccc2c(c1)CCN2S(=O)(=O)c1ccccc1,2.5µM*,x,x,-7%,x,x
CN(CC(=O)NC(=O)NCc1ccccc1)Cc1cccc(Cl)c1Cl,10µM*,1%,2%,-23%,-4,0%
COc1ccccc1N1CCN(c2cc(=O)n(Cc3ccc(F)cc3)c(=O)[nH]2)CC1,u,2.8µM*,1%,-6%,0,-5%
O=C(NC1CCCC1)C(c1ccncc1)N(C(=O)c1ccco1)c1ccc(F)c(Cl)c1 (centres undefined),0%,3%,2%,11%,-36*,4%
COc1ccc(Nc2nnc(SCC(=O)/C=C3/N(C)c4ccccc4C3(C)C)s2)cc1,11µM*,-6%,-5%,-23%,-11,-2%
COc1ccccc1-c1c(-c2ccc(O)cc2O)n[nH]c1C(F)(F)F,11µM*,-26%,3%,-15%,0,-3%
CCCc1cc(=O)oc2c3c(ccc12)OCN(Cc1ccc(OC)cc1)C3,5%,x,x,51%,x,x
COc1ccc(C(=O)NCC(c2ccco2)N2CCc3ccccc32)c(OC)c1 (centres undefined),8.9µM*,-12%,0%,-2%,-1,17%
SMILES,GLP1R inv ag,uPA surface inh,Mm-Cpn inhibitor,GLP1R cytotox,CCT chaperon mod,GLP1R ag
COc1ccc(N2Cc3ccccc3C2=O)cc1,u,-11%,-1%,-4%,1,-8%
CCOC(=O)C1(Cc2cccc(Cl)c2)CCCN(C(=O)c2ccco2)C1 (centres undefined),u,-7%,2%,-6%,-1,9%
Cc1nnc(SCC(=O)NC2CCCCC2)n1-c1ccccc1,13%,x,x,1%,2,0%
O=C(Cn1ncc2c3ccccc3n(Cc3ccccc3)c2c1=O)NCCN1CCOCC1,-18%,-15%,1%,2%,-34*,6%
O=C(Oc1ccc(C(=S)N2CCOCC2)cc1)c1cccc(Cl)c1,19%,-1%,-5%,1%,-63*,-1%
CCCc1ccc2oc(C(=O)NCCN3CCCC(O)C3)c(C)c2c1 (centres undefined),10µM*,-7%,2%,4%,-3,21%
Cc1cccc(CN2C(=O)c3ccccc3Sc3ccc(C(=O)NCCN4CCOCC4)cc32)c1,u,-7%,2%,u,0,5%
COc1ccc(-c2cc(-n3c(C(F)(F)F)nc4ccccc43)n(CCC#N)n2)cc1,10µM*,0%,-1%,-4%,-1,0%
Cc1noc(C)c1COC(=O)c1cccc(S(=O)(=O)N2c3ccccc3CC2C)c1 (centres undefined),14µM*,-5%,-2%,3%,0,3%
COc1ccccc1NC(=S)NCCSc1ccc(Cl)cc1,1%,-3%,-1%,2%,0,10%
CCC1CCCCN1C(=O)c1ccc2c(c1)N(Cc1cccc(Cl)c1)C(=O)c1ccccc1S2(=O)=O (centres undefined),9%,x,x,10%,x,x
O=C(CO/N=C/c1ccccc1)N1c2ccccc2Oc2ccccc21,8.9µM*,0%,1%,-11%,-1,-1%
Clc1ccc2[nH]c(-c3ccccc3)cc2c1,u,12%,-2%,16%,-1,0%
COc1ccc(-c2cc(=O)c3c(O)c(OC)c(OC)c(OC)c3o2)cc1,9%,-1%,x,-13%,0,13%
COc1cccc(C(=O)NC2CC3CCCC(C2)N3CC(=O)Nc2ccccc2C(F)(F)F)c1 (centres undefined),2.2µM*,-4%,-4%,-8%,-2,8%
COc1cccc(-c2csc(-c3c(N)c(C(=O)c4ccccc4)n4ccccc34)n2)c1,-13%,x,x,0%,x,x
